# Screening data deposited in PubChem BioAssay by Broad Institute.
# TRPM1 prom inh: inhibitors of MITF-dependent TRPM1 promoter reporter, primary screen, cell-based, SK-MEL-5, single point, luciferase; hit rate 0.83% among 330,000; inhibition, % at 12.5 µM; SK-MEL-5 TRPM1 promoter luciferase, 24 h;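 active = mean inhibition across replicates of 60% or more, whatever share of single replicates reaches that level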
# LMP1 NFkB inh: EBV LMP1-driven NF-kappaB luciferase reporter inhibitors, primary screen, cell-based, luminescence, single point | LMP1-induced NF-kappaB luciferase reporter cells | inhibition, % at 12.5 µM | hit rate 0.69% among 350,000 | AID 504558, 2011; in the data active = inhibition above about 41%;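 note: 0% = neutral control wells and 100% = reference inhibitor control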
# PGC1a acetyl inh: inhibitors of PGC1a acetylation signal, primary screen, cell-based, U2OS, AlphaScreen, inhibitor mode; AlphaScreen anti-acetyl-lysine; with virally co-expressed GCN5 acetyltransferase; hit rate 0.17% among 350,000; inhibition, % at 15.6 µM; AID 651687, 2012;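 active = every replicate shows inhibition of at least 40%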;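 note: 0% = neutral control wells and 100% = positive control wells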
# PAX8 inh HTS: inhibitors of PAX8-driven TPO luciferase reporter, primary screen, RMG-I cells, single concentration; inhibition, % at 12.6 µM; AID 652154, 2013; SteadyGlo, 24 h; hit rate 1.2% among 360,000;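 active = mean replicate inhibition at least 60% with every replicate also reaching 60%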;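 note: luciferase light reporting Pax8 driven TPO promoter activity; plate controls were median of neutral control wells for no effect and mitoxantrone controls for full effect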
# LGR2 antag: inhibitors of bursicon-induced LGR2 CRE-luciferase signal, primary screen, cell-based, HEK293, CRE-luciferase reporter, bursicon stimulation; Drosophila bursicon receptor LGR2 (rickets); hit rate 0.35% among 380,000; inhibition, % at 9.99 µM; bursicon-stimulated, 4 h; AID 720647, 2013;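 active = drop in luminescence signal, shown as inhibition above about 50% in the replicate tests, limit read from the data, passing the limit was not always enough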;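 note: agonist challenge used bursicon conditioned medium at about half maximal strength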
# EWS-Fli inh: EWS/Fli-driven NR0B1 reporter inhibitors, primary screen, A673 cells, NR0B1 luciferase, luminescence, MLPCN library; hit rate 0.67% among 350,000; inhibition, % at 12.6 µM; viability-normalised;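 active = mean inhibition of at least 50% after viability correction, with every replicate also passing that limit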;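 note: firefly luciferase signal divided by Alamar Blue viability fluorescence both relative to DMSO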
# An asterisk follows results filed as active; ? = inconclusive; . = no result given. In the library only some 2.2% were active in any assay of this set; here they are far more common.
SMILES,TRPM1 prom inh,LMP1 NFkB inh,PGC1a acetyl inh,PAX8 inh HTS,LGR2 antag,EWS-Fli inh
C[C@H]1CN([C@@H](C)CO)C(=O)Cc2cc(NC(=O)Nc3ccc(C(F)(F)F)cc3)ccc2O[C@@H]1CN(C)Cc1ccccc1,.,.,.,33,-33,-9
C[C@@H]1CCCCO[C@H](CN(C)C(=O)NC2CCCCC2)[C@@H](C)CN([C@H](C)CO)C(=O)c2cc(NC(=O)Nc3ccc(C(F)(F)F)cc3)ccc2O1,.,.,-3,-2,11,4
CCCn1c(-c2ccccc2)cc(SC)c(C#N)c1=O,18,3,93*,5,-11,18
N#Cc1c(Nc2ccccc2)sc(C(=O)c2ccc(F)cc2)c1N,6,43*,.,32,-12,.
C[C@@H]1CCCCO[C@H](CN(C)Cc2ccc(C(F)(F)F)cc2)[C@@H](C)CN([C@H](C)CO)C(=O)c2cc(NC(=O)Nc3ccccc3)ccc2O1,.,.,0,20,8,8
Cc1noc(C)c1NC(=O)Nc1ccc2c(c1)C(=O)N([C@@H](C)CO)C[C@H](C)[C@@H](CN(C)C(=O)Nc1c(C)noc1C)OCCCC[C@H](C)O2,.,.,-4,-23,-4,-2
CC(=O)Nc1ccc(S(=O)(=O)N2CCN(S(=O)(=O)N3CCCCCC3)CC2)cc1,10,5,-19,.,12,.
Brc1cccc(CSc2nnc(-c3ccncc3)o2)c1,4,71*,.,-25,34,-16
CCOC(=O)N1CCC(n2c(=S)[nH]c3ccccc3c2=O)CC1,-21,66*,2,.,-41,.
O=S(=O)(NCC[C@H]1CC[C@H](NS(=O)(=O)c2cccc(Cl)c2)[C@H](CO)O1)c1cccc(F)c1,.,.,-5,11,1,3
C[C@@H]1CCCCO[C@H](CN(C)Cc2ccc(Cl)c(Cl)c2)[C@@H](C)CN([C@@H](C)CO)C(=O)c2cc(NC(=O)Cc3ccccc3)ccc2O1,.,.,.,96*,-9,-2
CN1C[C@@H]2[C@H](c3ccccc31)[C@H](CO)N2C(=O)Nc1cccc(F)c1,.,.,-5,11,1,-5
C[C@@H]1CCCCO[C@@H](CN(C)Cc2ccc3c(c2)OCO3)[C@@H](C)CN([C@H](C)CO)C(=O)c2cc(NC(=O)Nc3cccc4ccccc34)ccc2O1,.,.,-3,-5,-1,2
Cc1ccc(NC2=CC(=O)C(=O)c3ccccc32)c(C)c1,.,1,26,27,37,33
COc1ccc(/C=c2/sc3n(c2=O)C(c2ccccc2OC)C2=C(N=3)c3ccccc3CC2)cc1O (centres undefined),34,-20,-12,93*,.,.
C=C1C(=O)C23CCC4C(C)(C(=O)OC)CCCC4(C)C2CCC1(O)C3 (centres undefined),117*,62*,76*,134*,.,56*
O=C1[C@H](Oc2ccccc2)[C@@H](c2ccccc2)N1c1ccncc1,22,11,5,22,66*,7
C[C@H](CO)N1C[C@H](C)[C@H](CN(C)S(=O)(=O)c2cccc(F)c2)Oc2ncc(C#CC3CCCCC3)cc2C1=O,.,.,-9,14,-3,7
COc1ccccc1-c1ccc2n(c1=O)C[C@H]1[C@H](CO)[C@@H](C(=O)N[C@H](C)c3ccccc3)[C@@H]2N1C,.,.,.,8,-14,-2
NC(N)=NC(=O)c1nc(Cl)c(N2CCCCCC2)nc1N,-125,74*,3,-54,-57,7
C=CCn1c(=N)n(CC(=O)c2cccc([N+](=O)[O-])c2)c2ccccc21,7,-10,.,-18,-29,-20
COc1ccc(NC(=O)Nc2ccc3c(c2)[C@H]2C[C@H](CC(=O)NCc4ccccc4F)O[C@H](CO)[C@H]2O3)cc1,.,.,7,-2,-2,3
Cc1cc(C)nc(NC(=O)/C=C/c2ccccc2Cl)n1,-13,4,1,.,.,.
O=[N+]([O-])c1ccc(-c2cnc3ccccc3n2)cc1,-60,-3,0,-117,.,-79
CC(=O)c1cccc(-c2ccnc3c2CC(C(=O)NCC2CCOCC2)O3)c1 (centres undefined),.,.,.,36,-7,66*
SMILES,TRPM1 prom inh,LMP1 NFkB inh,PGC1a acetyl inh,PAX8 inh HTS,LGR2 antag,EWS-Fli inh
O=C(OC[C@@H]1[C@H]2c3ccccc3OC1(CO)N=C1SCc3ccccc3CN12)c1ccccc1,.,.,1,17,.,9
COc1ccc(NC(=O)N(C)C[C@H]2Oc3ccc(NS(=O)(=O)c4ccc(C)cc4)cc3CC(=O)N([C@@H](C)CO)C[C@@H]2C)cc1,.,.,0,-16,-2,-4
C[C@@H]1CN([C@H](C)CO)C(=O)c2cc(NS(=O)(=O)c3ccc(F)cc3)ccc2O[C@@H](C)CCCCO[C@H]1CN(C)Cc1ccc(C(F)(F)F)cc1,.,.,11,114*,15,65*
CC1=CCC2C(=O)N(c3cccc(C(=O)NCc4ccccc4)c3)C(=O)C2C1 (centres undefined),-9,3,63*,4,8,4
C[C@@H]1CCCCO[C@H](CN(C)C(=O)Nc2ccc(C(F)(F)F)cc2)[C@@H](C)CN([C@@H](C)CO)C(=O)c2cc(NS(=O)(=O)c3ccc(F)cc3)ccc2O1,.,.,0,85*,18,-10
COc1ccc(/C=C(\NC(=O)c2cccs2)C(=O)NC(C)(C)C)cc1OC,.,-5,.,-27,-7,12
Oc1c(N=NC(=S)Nc2ccccc2F)c2ccccc2n1Cc1ccc(F)cc1,-3,51*,.,20,18,4
CCOCCCn1cnc2c3cc(F)ccc3n(C)c2c1=O,-22,57*,-8,-21,-16,-14
CN1CCN(CC(=O)N2N=C(c3cccs3)CC2c2ccco2)CC1 (centres undefined),11,-11,.,29,-3,6
C[C@H](CO)N1C[C@H](C)[C@H](CN(C)C(=O)Cc2ccccc2)OCCCC[C@H](C)Oc2ccc(NC(=O)Nc3ccc(C(F)(F)F)cc3)cc2C1=O,.,.,.,59,?,0
O=C(Nc1cccc(F)c1)N1CC(=O)N2[C@H](C1)[C@H](c1ccc(C#Cc3cccnc3)cc1)[C@@H]2CO,.,.,21,.,23,.
CC(=O)Nc1ccc(C=NNC(=O)CCCC(=O)NN=Cc2ccc(NC(C)=O)cc2)cc1,-5,81*,10,7,3,-3
Nc1nc(NCc2ccco2)nc(Nc2ccc(F)cc2)c1[N+](=O)[O-],-3,-2,1,5,-3,-8
CN1CCN(CCOc2ccc(Cc3ccccc3)cc2)CC1,13,48*,-9,-4,5,0
CN(C)c1c([N+](=O)[O-])cc(N2C(=O)C=CC2=O)cc1[N+](=O)[O-],63*,-1,6,.,.,.
Clc1ccc(-n2ncc3c(N4CCCC4)ncnc32)cc1,10,52*,.,.,73*,.
Cn1c(SCC(=O)N/N=C/c2ccc([N+](=O)[O-])s2)nnc1-c1ccccc1,71*,-9,.,33,8,49
Cc1ccc(S(=O)(=O)NCC[C@H]2CC[C@H](NC(=O)CCN3CCCCC3)[C@@H](CO)O2)cc1,.,.,-3,1,2,9
CC(=O)O[C@]1(C(C)=O)CCC2C3C=C(C)C4=CC(=O)CC[C@]4(C)C3CC[C@@]21C (some centres undefined),6,4,-2,0,-3,12
C=CCC(Nc1ccccc1)C12C=CC(O1)C(C(=O)OC)=C2C(=O)OC (centres undefined),80*,9,.,.,3,.
